Compound activity (PubChem BioAssay)
Only some compounds are listed: those with a hit (about 2.4% of all), similar ones and a draw of the others.
Rango complex inh = Rango-importin beta binding inhibition; Rango CFP/YFP FRET sensor + importin beta, 45 min; Potency, µM (titrated, usually from 92.2 µM); 0.031% of 340,000 active; calls by dose curve; note: nearly all actives have a fitted effect of over 15% in size
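FRET biosensor Rango (snurportin 1 IBB between N-terminal EYFP and C-terminal Cerulean), 50 nM in PBS/1 mM DTT/0.02% Tween-20/0.1% BSA, preincubated 5 min RT with compound; 0.125 microM importin beta added, 45 min RT, CFP/YFP FRET ratio read.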
TDP1 block = blocks human tyrosyl-DNA phosphodiesterase 1. 0.28% of 350,000 active. recombinant TDP1, AlphaScreen DNA substrate cleavage. Potency, µM (doses to about 130 µM), hits mostly inhibitors. Q9NUW8; note: nearly all actives have a fitted effect of over 40% in size
Target sequence (Q9NUW8 whole entry, looked up): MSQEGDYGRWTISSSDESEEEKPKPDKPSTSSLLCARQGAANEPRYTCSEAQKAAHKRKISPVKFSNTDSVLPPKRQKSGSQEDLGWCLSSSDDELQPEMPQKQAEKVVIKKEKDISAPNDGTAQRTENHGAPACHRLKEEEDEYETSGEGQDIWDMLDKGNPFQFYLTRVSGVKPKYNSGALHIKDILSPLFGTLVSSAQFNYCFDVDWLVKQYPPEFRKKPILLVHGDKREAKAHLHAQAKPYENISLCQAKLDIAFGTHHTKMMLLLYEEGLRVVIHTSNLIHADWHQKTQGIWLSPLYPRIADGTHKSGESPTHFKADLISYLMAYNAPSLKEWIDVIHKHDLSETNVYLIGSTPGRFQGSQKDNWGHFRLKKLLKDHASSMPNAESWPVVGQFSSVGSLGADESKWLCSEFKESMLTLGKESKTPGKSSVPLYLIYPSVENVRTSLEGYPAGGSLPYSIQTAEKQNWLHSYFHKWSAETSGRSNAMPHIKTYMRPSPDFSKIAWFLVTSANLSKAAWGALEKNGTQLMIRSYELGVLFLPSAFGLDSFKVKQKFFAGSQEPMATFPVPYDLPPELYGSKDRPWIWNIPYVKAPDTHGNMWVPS
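E. coli-derived human Tdp1, 1 nM final. Cpd preinc 15 min RT; substrate 15 nM final, 5 min RT; AS bead mix 10 ug/ml final, 10 min RT. Signal loss = tyrosine-FITC cleavage. No-enzyme wells = max signal.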
ALOX12 inh = ALOX12 (human) lipoxygenase inhibition. purified 12hLO, xylenol orange hydroperoxide absorbance. Potency, µM (top dose mostly 108 µM), usual class: inhibitors. 1.1% of 580,000 active. AID 1671190
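Purified human 12hLO (150 nM final) in 25 mM Hepes, 0.01% Triton X-100, pH 7.0 was preincubated 15 min at room temperature with compound. Then 40 uM arachidonic acid was added, 30 min. Hydroperoxide was read by Fe-XO absorbance ratio 573/405 nm.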
ClpP mod = qHTS Assay for Activators of ClpP. ATP-dependent Clp protease proteolytic subunit (Bacillus subtilis (strain 168)), P80244. purified B. subtilis ClpP, FRET peptide cleavage, 20 min. Potency, µM (titrated, usually from 57.5 µM). 1.9% of 340,000 active. AID 651965, 2013; active = well fitted falling curve with a large enough effect; inconclusive = small, poorly fitted or top-dose-only effect; inactive = no such curve, though single readings can be large or run the other way; note: the source files actives as falling curves though it sought activators and does not explain the sign; nearly all actives have a fitted effect of over 65% in size
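Buffer: 100 mM Tris/HCl pH8, 100 mM KCl, 0.05% low protease BSA, 2.5% glycerol, 0.01% Tween-20. ClpP 10 microg/mL final; 20 min RT; delta FRET normalized to ADEP and DMSO controls.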
PTAP TSG101 blk = blocks PTAP/TSG101 interaction to inhibit HIV-1 budding. Q99816. 340,000 tested, under 10 active. Fluorescence polarization, FITC-PTAP peptide / Tsg101 binding. Potency, µM (titrated, usually from 115 µM), hits mostly inhibitors. AID 493005; active = well fitted inhibition curve with a large enough effect in the main read-out, with a control signal flat, not every such curve was filed as active; inconclusive = small, poorly fitted or top-dose-only effect, or effect the other way, or a change in a side signal; inactive = no such curve, though single readings can be large or run the other way
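Compounds were pin-transferred onto Tsg101 binding domain (10 uM final) in HEPES pH 7.5 buffer, then FITC-PTAP peptide was added at 50 nM final. After 20 min at RT, polarization reported peptide displacement across a qHTS concentration series.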
Rango release inh = prevents RanGTP from dissociating the Rango-importin beta complex; Potency, µM (top dose mostly 46.1 µM); Biochemical FRET Rango-importin beta, RanGTP-induced dissociation; AID 540253; 0.071% of 340,000 active; O95149+P62826; calls by dose curve; note: nearly all actives have a fitted effect of over 45% in size
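Compounds sat 5 min at room temperature with 0.1 uM Rango biosensor plus 0.25 uM importin beta, then FRET pre-read. RanGTP-RCC1 (0.6 uM Ran, 2mM GTP, 0.2 uM RCC1) added for 45 min, and the CFP/YFP post-read measured blocked complex dissociation.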
A number is an active result; n = inactive; u = inconclusive; x = no result given; ! = repeats disagree; [ ] = dose if it differs, or a comment. Unless noted, calls come from the whole dose curve; as a rule, active = well fitted curve in the direction sought with a large enough effect; inconclusive = small, poorly fitted or top-dose-only effect, or another doubt; inactive = no such curve, though single readings can be large; an effect the other way counts as inactive or inconclusive.

SMILES	Rango complex inh	TDP1 block	ALOX12 inh	ClpP mod	PTAP TSG101 blk	Rango release inh
CCCCCCCCN1C(=O)[C@H](CC(=O)NCc2ccc(C)o2)C[C@@]2(C(=O)OCC)CCC=C12	x	x	u	n	x	x
Cc1ccc(NS(=O)(=O)c2ccc(-c3cnc(C4CC4)o3)cc2)cc1N(C)C	x	n	n	n	x	x
CO/N=C\CC(=O)Nc1ccc(Cl)c(Cl)c1	u	n	40µM	x	n	n
CC(C)c1ccc(/C=c2\sc3nc(-c4ccncc4)nn3c2=O)cc1	n	n	u	n	n	n
CN(C)C[C@@H]1CN(c2ccncn2)C[C@H]1NC(=O)c1ccc2ccccc2n1	x	x	n	x	x	x
CC1(C(=O)Nc2cccc3cccnc23)CCN1Cc1cccc2c1OCO2 (configuration not stated)	x	x	n	31.6µM	x	x
CCNC(=S)NN=C1CCC(C(C)(C)C)CC1 (configuration not stated)	n	n	n	28.2µM	n	n
Cc1cccc(Nc2nc(-c3ccccc3)nc3ccccc23)c1	x	n[12.3 µM]	n	n	x	x
Cc1cc(OCc2cn3cccnc3n2)ccc1Cl	n	n	n	15.8µM	n	n
CC(=O)c1ccc(N2CCN(CC(O)COC(c3ccccc3)c3ccccc3C)CC2)cc1 (configuration not stated)	n	n	0.63µM	x	n	n
CCc1nc(-c2c3n(c(=O)n(Cc4ccc(C#N)cc4)c2=O)CCCCC3)no1	x	x	n	x	x	x
CC(=O)Nc1cc(-c2ccc(C(=O)N3CCOCC3)cc2)cn2c(-c3ccccc3)cnc12	x	x	u	25µM	x	x
CC(=O)NN1C(=O)c2ccc3c4c(ccc(c24)C1=O)C(=O)N(NC(C)=O)C3=O	n	n	n	n	n	n
CCCn1nc([N+](=O)[O-])c(C(C#N)c2nc3ccccc3o2)c(Cl)c1=O (configuration not stated)	n	n	39.8µM	n	n	n
Cn1c(/C(C#N)=C/C2CC=CCC2)nc2ccccc21 (configuration not stated)	u	n	n	n	n	n
O=c1[nH]c(C2CCCN(Cc3cccc(-c4ccsc4)c3)C2)nc2ccc(F)cc12 (configuration not stated)	x	x	25µM!	x	x	x
O=C(O)c1cc(N=Nc2ccc([N+](=O)[O-])cc2)ccc1O	x	n	x	x	x	x
CCO/C=N/c1c(C#N)c2c(c(=S)n1C)COC(C)(C)C2	n	n	n	3.55µM	n	n
CC(=O)N1C[C@@H]2CCCN3CCC[C@@H]([C@H]23)[C@H]1CCCC(=O)N(C)C1CCN(C)CC1	x	x	n	x	x	x
COc1ccc(/C=C\C(=O)NC2CC(=O)N(c3ccccc3)C2)cc1OC (configuration not stated)	x	n	n	n	x	x
Cn1nc(CC(=O)NCc2ccccc2CN2CCCC2)c2ccccc2c1=O	x	x	n	x	x	x
CCOc1ccc(C(CN2CCOCC2)C(C)=O)cc1OC (configuration not stated)	x	x	31.6µM	n	x	x
Cc1nn(C)cc1CNC(=O)C1CCC(=O)N(Cc2cccc(C(F)(F)F)c2)C1 (configuration not stated)	n	n	n	25µM	n	n
COC(=O)c1ccccc1NC(=O)CC(=O)Nc1ccccc1C(=O)OC	n	x	n	u	n	n
CCCN1CCN(C(=O)Cn2c(-c3cccs3)cc3ccccc32)CC1	x	n	n	31.6µM	x	x
SMILES	Rango complex inh	TDP1 block	ALOX12 inh	ClpP mod	PTAP TSG101 blk	Rango release inh
CN(CCc1ccccc1)c1cc2c(c3c1ccn3C)C1CCC2C1 (configuration not stated)	x	x	45µM	u	x	x
COc1ccc(N2Cc3cccc(C(=O)O)c3C2=O)cc1	n	8.91µM	x	n	n	n
COc1ccc(/C=C(\C#N)c2nc3ccccc3[nH]2)cc1I	x	x	6.3µM	x	x	x
CC1CCN(S(=O)(=O)c2ccc(NC(=O)C3CSC4(C)CCC(=O)N34)cc2)CC1 (configuration not stated)	n	x	n	28µM	n	n
CC1CCCC(C)N1NC(=S)Nc1ccc(OC(F)F)cc1 (configuration not stated)	n	n	u	n	n	n
O=S(=O)(c1ccc(S(=O)(=O)N2CCN(C3CCCCC3)CC2)cc1)N1CCCCCC1	n	n	n	n	n	n
O=C(Cn1c2[n+](c3ccccc31)CC(O)CS2)c1ccccc1 (configuration not stated)	n	n	n	3.2µM	n	n
CCc1ccc(CNC(=O)c2c(C)oc3ncnc(N4CCCCC4)c23)cc1	x	x	n	x	x	x
O=C(Nc1ccccc1-c1nnc(SCc2ccc(Cl)cc2)o1)c1ccccc1	n	n	n	10µM	n	n
COC(=O)[C@H](NC(=O)[C@@H]1[C@@H](NC(=O)Nc2cccc(OC)c2)CCN1C(=O)C=C(C)C)C(C)C	x	x	n	x	x	x
Cn1c([C@H]2CCN(C(=O)c3cccnc3)C2)nc2ccccc21	x	x	n	x	x	x
CN1CCCN(C(=O)c2ccc(Cl)cc2)c2ccccc21	x	x	32µM	x	x	x
COc1ccccc1OCc1nnc(SCC(=O)Nc2ccc(C)cc2)n1C	n	n	n	n	n	n
N#C/C(=C\c1c(Oc2ccc(F)cc2)nc2ccccn2c1=O)c1nc2ccccc2s1	x	n	u	n	x	x
O=C(O)CCc1ccc(-c2ccccc2)n1CC(=O)O	n	n	n	32µM	n	n
O=C(N[C@@H]1CN(c2ncccn2)C[C@H]1CO)c1nccc2ccccc12	x	x	n	x	x	x
CN(CC(=O)Nc1ccc(Cl)cc1)C(=O)COc1cccc(F)c1	x	x	40µM	x	x	x
COC(=O)c1c(NC(=O)CN2CCC3(O)CCCCC3C2c2cc(OC)ccc2OC)sc(C)c1C (configuration not stated)	n	n	n	28µM	n	n
O=C(O)CCc1ccccc1	x	x	n	x	x	x
COc1ccc(C)cc1NC(=O)CCC(=O)Nc1ccc2nc(N3CCN(C)CC3)cc(C)c2c1	n	n	x	28µM	n	n
FC(F)(F)c1cc(-c2cccs2)nc2ncnn12	n	n	n	x	n	n
CCc1noc(-c2cccn3c(CNC(=O)c4ccccc4C)nnc23)n1	x	x	n	x	x	x
CC(C)Cc1ccc(CN2C(C)C(=O)N(Cc3cn(Cc4ccco4)nn3)CCS2(=O)=O)cc1 (configuration not stated)	x	x	14µM	n	x	x
CSc1ccc(-c2nc3c(C)cccn3c2Nc2ccc3c(c2)OCCO3)cc1	x	n	1.4µM	n	x	x
O=C(CCS(=O)(=O)c1ccc(Cl)cc1)NCCN1C(=O)S/C(=C\c2ccccc2F)C1=O	n	n	n	28.2µM	n	n
Cc1ccc(NC(=S)NC(=O)C2CCCCC2)c(Br)c1	n	n	32µM	x	n	n
CC(NC(N)=O)C(=O)O (configuration not stated)	x	x	n	x	x	x
Clc1ccc(/C=N/c2c(-c3ccco3)nc3ccccn23)cc1	u	n	n	u	n	u
CCNc1c2c(nc3ccccc13)CC(C)(C)CC2=O	n	n	n	n	n	n
CCN(CC)S(=O)(=O)c1ccc(Cl)c(NC(=S)NC(=O)C2CCCC2)c1	n	n	16µM	n	n	n
